Inconclusive results are not listed. Entries that show only a call come without a potency. Calls of active or inactive are those of the source. Calls follow the shape of the dose curve; as a rule, active = well fitted cell-killing curve with a large enough effect in the repeat runs; inconclusive = weak or mixed curves, or effect the other way; inactive = flat fitted curve, though single readings scatter.
Experiment: cAMP Responsive Elements (CRE) small molecule antagonists, cell-based qHTS assay: qHTS cell viability counter screen (AID 2060913); also: nearly all actives have a fitted effect of over 40% in size
Conditions: CRE-bla HEK293T viability, CellTiter-Glo luminescence, 5 h; series mostly up to 92.4 µM
In short: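 HEK293T CRE-bla, 2,000 cells/well, 18 h preincubation; cpd in DMSO + NKH477 0.25 uM final, 3 h 37 C/5% CO2; LiveBLAzer 2 h RT, then CellTiter-Glo 30 min RT, luminescence.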
With `C=C(C)C#N` the Potency was “inactive”.
With `Cc1cc(C(F)(C(F)(F)F)C(F)(F)F)ccc1NC(=O)c1cccc(I)c1C(=O)NC(C)(C)CS(C)(=O)=O` the Potency was “inactive”.
For `CCC(C)C(C)(COC(N)=O)COC(N)=O` (stereo not given), the Potency was “inactive”.
For `COP(=S)(NC(C)C)Oc1ccc(C)cc1[N+](=O)[O-]` (stereo not given), the Potency was “inactive”.
With `CCCC(=O)Cl` the Potency was “inactive”.
With `CS(=O)(=O)NC(=O)c1cc(Oc2ccc(C(F)(F)F)cc2Cl)ccc1[N+](=O)[O-]` the Potency was “inactive”.
In the case of `ClCc1ccc(Cl)cc1Cl`, the Potency was “inactive”.
With `Cc1nn(-c2cc(NS(C)(=O)=O)c(Cl)cc2Cl)c(=O)n1C(F)F` the Potency was “inactive”.
For `CCC(C)Cl` (stereo not given), the Potency was “inactive”.
For `C[N+](C)(C)C`, the Potency was “inactive”.
With `Cc1ccc(C(=O)Cl)cc1` the Potency was “inactive”.
In the case of `O=c1oc2ccccc2c(O)c1Cc1c(O)c2ccccc2oc1=O`, the Potency was “inactive”.
With `CN(C)[C@@H]1C(=O)C(C(N)=O)=C(O)[C@@]2(O)C(=O)C3=C(O)c4c(O)cccc4[C@@](C)(O)[C@H]3[C@H](O)[C@@H]12` the Potency was “inactive”.
With `CON(C)C(=O)Nc1ccc(Cl)cc1` the Potency was “inactive”.
In the case of `COc1cc(OC)nc(Sc2cccc(Cl)c2C(=O)O)n1`, the Potency was “inactive”.
In the case of `CC(Cc1ccc2c(c1)OCO2)NO` (stereo not given), the Potency was “inactive”.
For `CC(O)CCO` (stereo not given), the Potency was “inactive”.
With `O=C(O)COc1nc(Cl)c(Cl)cc1Cl` the Potency was “inactive”.
For `NCc1cccnc1`, the Potency was “inactive”.
In the case of `Oc1c(Cl)c(Cl)cc(Cl)c1Cl`, the Potency was “inactive”.
For `CCCCN=C=O`, the Potency was “inactive”.
In the case of `C[C@H]1CNCCc2ccc(Cl)cc21`, the Potency was “inactive”.
For `O=Cc1ccc(Cl)cc1Cl`, the Potency was “inactive”.
In the case of `[Cl][Sb]([Cl])[Cl]`, the Potency was “inactive”.
For `O=S(=O)(c1ccccc1)c1ccccc1`, the Potency was “inactive”.
In the case of `c1ccc2sc(SNC3CCCCC3)nc2c1`, the Potency was “inactive”.
With `N#CC(c1ccccc1)c1ccccc1` the Potency was “inactive”.
With `Clc1ccccc1Cl` the Potency was “inactive”.
In the case of `COC(=O)NC(=S)Nc1ccccc1NC(=S)NC(=O)OC`, the Potency was “inactive”.
For `CCNc1nc(NC(C)(C)C)nc(SC)n1`, the Potency was “inactive”.
In the case of `Clc1ccc(C(Cl)(Cl)Cl)cc1`, the Potency was “inactive”.
For `CC[C@H](O)C(C[C@H](C)N(C)C)(c1ccccc1)c1ccccc1`, the Potency was “inactive”.
With `C1CS1` the Potency was “inactive”.
For `CC(C)(c1ccccc1)c1ccc(O)cc1`, the Potency was “inactive”.
With `COc1ccc(C(CN(C)C)C2(O)CCCCC2)cc1` (stereo not given) the Potency was “inactive”.
In the case of `N#CCC#N`, the Potency was “inactive”.
With `CC(C)=CC1C(C(=O)OC(C#N)c2cccc(Oc3ccccc3)c2)C1(C)C` (stereo not given) the Potency was “inactive”.
With `OCCSSCCO` the Potency was “inactive”.
With `N[C@@H]1C[C@H]1c1ccccc1` the Potency was “inactive”.
In the case of `CC(C)c1ccc(NC(=O)N(C)C)cc1`, the Potency was “inactive”.

Experiment: cAMP Responsive Elements (CRE) small molecule agonists, cell-based qHTS assay: qHTS cell viability counter screen (AID 2060914); also: nearly all actives have a fitted effect of over 50% in size
Conditions: CRE-bla HEK293T viability, CellTiter-Glo luminescence, 5 h; series mostly up to 92.4 µM
In short: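 Luminescence read-out (CellTiter-Glo, 30 min RT) of ATP-based viability in CRE-bla HEK 293T cells, run in the same wells as the β-lactamase reporter assay after 3 h compound treatment at 37 °C.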
For `C=C(C)C#N`, the Potency was “inactive”.
In the case of `Cc1cc(C(F)(C(F)(F)F)C(F)(F)F)ccc1NC(=O)c1cccc(I)c1C(=O)NC(C)(C)CS(C)(=O)=O`, the Potency was “inactive”.
With `CCC(C)C(C)(COC(N)=O)COC(N)=O` (stereo not given) the Potency was “inactive”.
In the case of `COP(=S)(NC(C)C)Oc1ccc(C)cc1[N+](=O)[O-]` (stereo not given), the Potency was “inactive”.
For `CCCC(=O)Cl`, the Potency was “inactive”.
With `CS(=O)(=O)NC(=O)c1cc(Oc2ccc(C(F)(F)F)cc2Cl)ccc1[N+](=O)[O-]` the Potency was “inactive”.
For `ClCc1ccc(Cl)cc1Cl`, the Potency was “inactive”.
In the case of `Cc1nn(-c2cc(NS(C)(=O)=O)c(Cl)cc2Cl)c(=O)n1C(F)F`, the Potency was “inactive”.
For `CCC(C)Cl` (stereo not given), the Potency was “inactive”.
For `C[N+](C)(C)C`, the Potency was “inactive”.
With `Cc1ccc(C(=O)Cl)cc1` the Potency was “inactive”.
For `O=c1oc2ccccc2c(O)c1Cc1c(O)c2ccccc2oc1=O`, the Potency was “inactive”.
For `CN(C)[C@@H]1C(=O)C(C(N)=O)=C(O)[C@@]2(O)C(=O)C3=C(O)c4c(O)cccc4[C@@](C)(O)[C@H]3[C@H](O)[C@@H]12`, the Potency was “inactive”.
For `CON(C)C(=O)Nc1ccc(Cl)cc1`, the Potency was “inactive”.
With `COc1cc(OC)nc(Sc2cccc(Cl)c2C(=O)O)n1` the Potency was “inactive”.
For `CC(Cc1ccc2c(c1)OCO2)NO` (stereo not given), the Potency was “inactive”.
For `CC(O)CCO` (stereo not given), the Potency was “inactive”.
With `O=C(O)COc1nc(Cl)c(Cl)cc1Cl` the Potency was “inactive”.
With `NCc1cccnc1` the Potency was “inactive”.
For `Oc1c(Cl)c(Cl)cc(Cl)c1Cl`, the Potency was “inactive”.
With `CCCCN=C=O` the Potency was “inactive”.
In the case of `C[C@H]1CNCCc2ccc(Cl)cc21`, the Potency was “inactive”.
With `O=Cc1ccc(Cl)cc1Cl` the Potency was “inactive”.
With `[Cl][Sb]([Cl])[Cl]` the Potency was “inactive”.
With `O=S(=O)(c1ccccc1)c1ccccc1` the Potency was “inactive”.
For `c1ccc2sc(SNC3CCCCC3)nc2c1`, the Potency was “inactive”.
With `N#CC(c1ccccc1)c1ccccc1` the Potency was “inactive”.
For `Clc1ccccc1Cl`, the Potency was “inactive”.
With `COC(=O)NC(=S)Nc1ccccc1NC(=S)NC(=O)OC` the Potency was “inactive”.
In the case of `CCNc1nc(NC(C)(C)C)nc(SC)n1`, the Potency was “inactive”.
With `Clc1ccc(C(Cl)(Cl)Cl)cc1` the Potency was “inactive”.
In the case of `CC[C@H](O)C(C[C@H](C)N(C)C)(c1ccccc1)c1ccccc1`, the Potency was “inactive”.
For `C1CS1`, the Potency was “inactive”.
With `CC(C)(c1ccccc1)c1ccc(O)cc1` the Potency was “inactive”.
In the case of `COc1ccc(C(CN(C)C)C2(O)CCCCC2)cc1` (stereo not given), the Potency was “inactive”.
In the case of `N#CCC#N`, the Potency was “inactive”.
For `CC(C)=CC1C(C(=O)OC(C#N)c2cccc(Oc3ccccc3)c2)C1(C)C` (stereo not given), the Potency was “inactive”.
In the case of `OCCSSCCO`, the Potency was “inactive”.
For `N[C@@H]1C[C@H]1c1ccccc1`, the Potency was “inactive”.
With `CC(C)c1ccc(NC(=O)N(C)C)cc1` the Potency was “inactive”.

Reference: PubChem BioAssay (Tox21)
